Calls of active or inactive are those of the source. How the source made its calls: active means hit-call score of the fitted dose curve at least 0.9, where 1 is the maximum; inactive means score below 0.9.

The experiment can be described thus: CCTE_Shafer_MEA_acute_cross_correlation_HWHM: CCTE's Neural Acute Assay for Cross Correlation at Half Width at Half Maximum, Shafer Lab (AID 2284026). As to the method:
CCTE_Shafer_MEA_acute assay is conducted using Axion Biosystems 48 well microelectrode array (MEA) plates and Maestro recording system. Each well of the MEA plate contains a grid of 16 microelectrodes embedded in the culture surface. Electrically active cells, such as neurons, can be cultured over the electrodes, and electrical activity in these cells can be recorded extracellularly. The spontaneous firing of neurons is captured from each electrode on a microsecond timescale providing both temporally and spatially precise data. […] The CCTE_Shafer_MEA_acute assay uses primary cultures of rat cortical neurons. As these cultures mature over time, neural networks develop functional activity and form cohesive networks in which electrical activity can be highly coordinated. Baseline 40-minute recordings are made on days post-plating 13 or 15, followed by a secondary 40-minute recording after chemical exposure.CCTE_Shafer_MEA_acute_cross_correlation_HWHM is a component of the CCTE_Shafer_MEA_acute assay. It measures the distance along the x-axis (phase lag) from the left half maximum height to the center of the cross-correlogram of action potential firing during a recording in a microelectrode array (MEA) using Axion Biosystems Maestro 768 channel amplifier with the AxIS adaptive spike detector. Smaller values indicate a narrower correlogram (greater synchrony). The recordings before and after chemical treatment are used to calculate a percent change in the half width at half maximum of the cross-correlogram in each well.Data from the assay component CCTE_Shafer_MEA_acute_cross_correlation_HWHM was analyzed into 1 assay endpoint. This assay endpoint, CCTE_Shafer_MEA_acute_cross_correlation_HWHM, was analyzed in the negative analysis fitting direction relative to DMSO as the negative control and baseline of activity. Using a type of functional reporter, gain or loss-of-signal activity can be used to understand electrical activity.
Spontaneous activity in the cortical cultures was recorded using an Axion Biosystems Maestro 768 channel amplifier and Axion Integrated Studios (AxIS) v1.8 (or later) software. The amplifier recorded from all channels simultaneously (gain = 1200 x; sampling rate = 12.5 kHz/channel): raw signals were filtered with a Butterworth band-pass filter (300-5000 Hz), which filters out slower local field potentials leaving only fast potentials, i.e., "spikes", arising from extracellular currents associated with action potentials (Pine 2006; Wheeler and Nam 2011). On-line spike detection of filtered signals was conducted with the AxIS adaptive spike detector, using a threshold of 8x the root mean squared (rms) noise on each channel. Any electrodes with rms noise levels greater than 5 uV were grounded (e.g., no data were recorded). Once grounded, an electrode was grounded for the duration of the experiment. All recordings were conducted at 37 C. Wells were deemed usable if on the day of the exposure >/= 10 electrodes were active (defined as >/= 5 spikes/min). On DIV 13 or 15, a minimum of three wells from one cortical culture preparation were treated with each compound (0.03-40 uM). Prior to recording baseline activity, each mwMEA plate was placed in the Maestro at 37 C and allowed to sit for 20 min while firing rates stabilized. Baseline activity (40 min) was recorded before the addition of each compound. An additional 40 min of spontaneous activity was recorded in the presence of each compound. Changes in network parameters relative to baseline were assessed following compound treatment.
In the case of `CCCCCCCCCCCCc1cccc(S(=O)(=O)O)c1`, the call was inactive.
Same read-out and setting: with `CN(C)C(=S)S` the entry was “inactive”.
For `CS(=O)(=O)c1ccc(C(=O)C2C(=O)CCCC2=O)c(Cl)c1COCC(F)(F)F`, the outcome was inactive.
For `CCCCOC(=O)COC(=O)c1ccccc1C(=O)OCCCC`, the compound was called inactive.
Take `CC(C)[C@@H](Nc1ccc(C(F)(F)F)cc1Cl)C(=O)OC(C#N)c1cccc(Oc2ccccc2)c1` (stereo not given in full): the compound was classed as inactive.
As for `O=C(Cc1ccccc1)OCCc1ccccc1`, the compound was classed as inactive.
Take `N#Cc1cccnc1`: the call was inactive.
For `Clc1cccc(Cl)c1Cl`, the compound was called inactive.
Regarding `OCCCCO`, the result was inactive.
As for `Oc1ccc(Cc2ccc(O)cc2)cc1`, the call was inactive.
In the case of `Cc1ccccc1OP(=O)(Oc1ccccc1C)Oc1ccccc1C`, the half-maximal activity concentration (AC50) was 23.1 µM (active).
As for `Cc1cc(C(F)(C(F)(F)F)C(F)(F)F)ccc1NC(=O)c1cccc(I)c1C(=O)NC(C)(C)CS(C)(=O)=O`, the concentration at half-maximal activity (AC50) was 4.61 µM (active).
`Oc1cc(Cl)c(Cl)cc1Cl`: the AC50 is 30.2 µM (active).
For the compound `CC1(C)[C@H](C(=O)O[C@H](C#N)c2cccc(Oc3ccccc3)c2)[C@@H]1/C=C(\Cl)C(F)(F)F`, the AC50 is 23.7 µM (active).
Regarding `CC(C)(C)c1ccccc1O`, the AC50 is 20 µM (active).

Broadly, the AC50 is the concentration giving half of the maximal activity seen.

(Values after PubChem BioAssay (EPA / NIEHS).)
